Results published in PubChem BioAssay (NCI).
Compounds without any hit were thinned out: in the full panel of roughly 83,000, 20% have a hit.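 Plates (96-well) were seeded with cells, treated with compound at one concentration, and incubated for 48 hours before percent growth was determined.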 A number with no mark means an inactive call. Calls of active or inactive are those of the source. How the source made its calls: active means growth percent below 10; inactive means the rest.

Legend:
Assay in all cases: NCI-60 one-dose screen, 48 h (100 = growth as untreated, 0 = no growth, -100 = all killed)
Details in all cases: 10 µM unless noted
HCT-15 colon = tested on: HCT-15 colon
HT29 colon = tested on: HT29 colon
SNB-75 CNS = tested on: SNB-75 CNS
SNB-19 CNS = tested on: SNB-19 CNS
U251 CNS = tested on: U251 CNS
PC-3 prostate = tested on: PC-3 prostate
SK-MEL-5 melanoma = tested on: SK-MEL-5 melanoma
UACC-62 melanoma = tested on: UACC-62 melanoma
LOX IMVI melanoma = tested on: LOX IMVI melanoma
SK-MEL-28 melanoma = tested on: SK-MEL-28 melanoma

Compound	growth (HCT-15 colon)	growth (HT29 colon)	growth (SNB-75 CNS)	growth (SNB-19 CNS)	growth (U251 CNS)	growth (PC-3 prostate)	growth (SK-MEL-5 melanoma)	growth (UACC-62 melanoma)	growth (LOX IMVI melanoma)	growth (SK-MEL-28 melanoma)
COC(=O)[C@@H](CCCCNC(=O)[C@]12CCC(C)(C)C[C@@H]1C1=CC[C@@H]3[C@@]4(C)C/C(=C/c5ccco5)C(=O)C(C)(C)[C@@H]4CC[C@@]3(C)[C@]1(C)CC2)NC(=O)[C@]12CCC(C)(C)C[C@@H]1C1=CC[C@@H]3[C@@]4(C)C/C(=C/c5ccco5)C(=O)C(C)(C)[C@@H]4CC[C@@]3(C)[C@]1(C)CC2	103%	112%	106%	95.3%	106%	90.3%	97.5%	97.8%	107%	107%
CC1OC(n2c3ccccc3c3c4c(c5c6ccccc6[nH]c5c32)C(=O)N(CCN2CCCC2)C4=O)CC(O)C1O (stereo not given)	10.7%	-49.9% (active)	12.1%	35.1%	37.9%	33.2%	61.3%	67.7%	25.3%	91.4%
COc1cc(/C=C/C(=O)c2ccc(F)cc2)ccc1OCCCCOc1ccc(/C=C/C(=O)c2c(C)nc3ccccc3c2C)cc1OC	96.5%	100%	97.1%	110%	83.3%	93.2%	62.4%	73.1%	90.2%	122%
O=C(Nc1cccc(-c2ccc(Cl)c(C(F)(F)F)c2)c1)C1CCN(Cc2cccc3cccnc23)CC1	-83% (active)	-62.2% (active)	40.3%	61.4%	-82.4% (active)	10.8%	-93.4% (active)	25.9%	-98.2% (active)	-67.6% (active)
C=C(C)[C@@H]1CC[C@]2(CO)CC[C@]3(C)[C@H](CC[C@@H]4[C@@]5(C)CC[C@H](NCO)C(C)(C)[C@@H]5CC[C@]43C)[C@@H]12	-80.7% (active)	-39.4% (active)	-94.7% (active)	42.3%	-68.6% (active)	-3.03% (active)	-90.1% (active)	83.6%	-99.8% (active)	-86.3% (active)
COC(=O)c1nc(-c2ccc(C)cc2)oc1S(=O)(=O)c1cccc(OC)c1	62%	97.1%	83.3%	101%	96.5%	103%	97.8%	92.5%	57.1%	99.2%
O=C(NNC(=O)c1ccc(NC(=O)c2ccccn2)cc1)Nc1ccc([N+](=O)[O-])cc1	100%	110%	81.4%	83.6%	78.5%	94.5%	102%	94%	105%	99%
CCOC(=O)C(=O)C(C(=O)OCC)c1ccccc1 (stereo not given)	108%	116%	107%	103%	112%	101%	106%	109%	106%	109%
Nc1nc(-c2ccc(Cl)cc2)nc2c1sc(=S)n2-c1ccccc1	60.1%	47.9%	-30.5% (active)	37.9%	17.7%	62.1%	36.8%	46.9%	29.4%	55.7%
Cc1sc2nc(NCCc3c[nH]c4ccc(Cl)cc34)[nH]c(=O)c2c1C	7.96% (active)	19.6%	23.5%	63.8%	32.3%	29.2%	50.4%	42.3%	26.5%	70.1%
OCCn1cc(-c2nc(-c3c[nH]c4ncccc34)cs2)c2ccccc21	55.9%	95%	55.2%	88.1%	78.9%	61.8%	77.5%	69.9%	77.7%	104%
O=C(N/N=C/c1ccc(Cl)cc1)c1[nH]c2ccc(Cl)cc2c1-c1ccccc1	11.2%	19.4%	70.5%	15.1%	10.4%	17.2%	-36.6% (active)	30.7%	19%	93.3%
C=C1C(=O)O[C@H]2[C@H]1CC/C(COC(=O)c1cc3ccccc3s1)=C\CC[C@@]1(C)O[C@@H]21	-62.4% (active)	-75.4% (active)	-7.28% (active)	-9.05% (active)	-82.6% (active)	-56% (active)	-93.8% (active)	-61.1% (active)	-83.7% (active)	-70.7% (active)
CC1CCN(S(=O)(=O)c2ccc(S(=O)(=O)N3CCCC(c4nc5c(nnn5Cc5cccc(Cl)c5)c(=O)[nH]4)C3)cc2)CC1 (stereo not given)	36.1%	17.1%	21.6%	67.6%	45.1%	47%	24.1%	40.2%	42.4%	62%
COC12C=C/C(=C(/C(=O)OCc3ccncn3)C(=O)CCCCCCCCC3(OC)C=C/C(=C(/C(=O)OCc4ccncn4)C(=O)CCCCCCCC1)O3)O2	-28.5% (active)	12.5%	48.7%	7.75% (active)	0.453% (active)	-36.7% (active)	-88.1% (active)	-47.4% (active)	-54.8% (active)	-19.2% (active)
COC(CC(F)F)c1cn(S(=O)(=O)c2ccc(C)cc2)c2ccccc12 (stereo not given)	20%	4.89% (active)	18.6%	29.2%	19.6%	21.3%	34.1%	32.1%	40.7%	44.7%
N#Cc1nc(-c2ccc(Cl)cc2)oc1S(=O)(=O)N1CCN(c2ccc(F)cc2)CC1	54.3%	88.5%	94.2%	96.4%	94.6%	96.4%	96%	100%	29.3%	104%
COC1=CC(c2ccc[nH]2)=N/C1=C\c1[nH]c(C)c(C(=O)OC(C)C)c1C	-30.1% (active)	-11.6% (active)	-15.7% (active)	21.1%	-26.7% (active)	8.84% (active)	-99.5% (active)	-62.9% (active)	-92.4% (active)	-54.5% (active)
O=C(Nc1ccc(OS(=O)(=O)c2ccc(F)cc2)cc1)C1CCCCCC1	54.7%	31.6%	102%	89.4%	72.9%	88.3%	71.9%	85.5%	86.7%	109%
Nc1ncnc2c1N=C(c1ccc(Br)cc1)CC(c1cccc(Nc3ccnc4cc(C(F)(F)F)ccc34)c1)N2 (stereo not given)	27.2%	26.4%	66.2%	70.6%	51%	39%	49.5%	74.3%	63.3%	72.2%
N#Cc1c(-c2ccc(Cl)cc2)nc(NN2C(=O)c3ccccc3C2=O)nc1N1CCOCC1	112%	108%	84.6%	94.1%	106%	110%	101%	101%	102%	117%
COC12C=C/C(=C(/C(=O)OCc3ccncc3)C(=O)CCCCCCCCC3(OC)C=C/C(=C(/C(=O)OCc4ccncc4)C(=O)CCCCCCCC1)O3)O2	-57.7% (active)	1.11% (active)	-57.2% (active)	7.98% (active)	-50.1% (active)	-35% (active)	-84.5% (active)	-63% (active)	-63.9% (active)	-61.1% (active)
COc1cc(NS(=O)(=O)c2ccc(-c3cnc(C4CC4)o3)cc2)ccc1F	20.9%	2.64% (active)	-15.8% (active)	25.6%	22.1%	33.9%	15.5%	31.6%	35%	65.2%
